Laboratory results: PubChem BioAssay (NCI)
Compounds without any hit were thinned out: in the full panel of roughly 79,000, 15% have a hit. A number with no mark means an inactive call. The source made the active and inactive calls. Rule as the data show it: active = growth inhibition above about 70%; inactive = the rest.

Legend:
[1] = NCI Yeast Anticancer Drug Screen. Data for the rad50 strain (AID 155);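 also: 0% = growth of vehicle-only cultures of the same strain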; settings: S. cerevisiae rad50 strain growth inhibition; at 50.0 µM; active compounds read high
Procedure, shortened: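 Genetically altered yeast (DNA repair pathway); compound treatment; growth inhibition vs vehicle ctrl.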

[2] = NCI Yeast Anticancer Drug Screen. Data for the mec2-1 strain (AID 157); settings: S. cerevisiae mec2-1 strain, at 50.0 µM, active compounds read high
Procedure, shortened: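 Test agents were screened against the mec2-1 yeast strain, with defined DNA repair or cell cycle alteration. Growth was scored as inhibition against vehicle-only controls.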

[3] = NCI Yeast Anticancer Drug Screen. Data for the sgs1 mgt1 strain (AID 161);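 also: 0% = growth of cultures given vehicle only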; settings: S. cerevisiae sgs1 mgt1 strain, at 50.0 µM, active compounds read high
Procedure, shortened: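 Mutant yeast exposed to compound; growth scored against vehicle-only wells.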

[4] = NCI Yeast Anticancer Drug Screen. Data for the cln2 rad14 strain (AID 165);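 also: 0% = growth equal to vehicle treated cultures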; settings: S. cerevisiae cln2 rad14 strain, at 50.0 µM, active compounds read high
Procedure, shortened: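 Growth of compound-exposed yeast (cln2 rad14 genotype) measured and expressed as inhibition relative to vehicle.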

[5] = NCI Yeast Anticancer Drug Screen. Data for the bub3 strain (AID 167); settings: S. cerevisiae bub3 mutant strain, at 50.0 µM, active compounds read high
Procedure, shortened: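 Yeast carrying a defined mutation is treated with each compound, and growth is compared with that of vehicle-exposed cells to give inhibition.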

[6] = NCI Yeast Anticancer Drug Screen. Data for the mlh1 rad18 strain (AID 175); settings: S. cerevisiae mlh1 rad18 strain growth inhibition; at 50.0 µM; active compounds read high
Procedure, shortened: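 In this whole-cell yeast screen, a strain with altered DNA damage repair is challenged with compound, and its growth is measured against matched vehicle-treated controls.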

SMILES | growth inhibition [1] | growth inhibition [2] | growth inhibition [3] | growth inhibition [4] | growth inhibition [5] | growth inhibition [6]
CC1(c2cccs2)C(=O)NC(=O)N1C(=O)CCl (configuration not stated) | 6.8% | 4.55% | -6.65% | -2.75% | 9.3% | 5.55%
O=C(Nc1nc2ccsc2s1)c1ccccc1 | -15.8% | -3% | -4% | -34.9% | -8% | -10.8%
CCOCCNCc1ccc(Cl)cc1Cl | 4% | -1.45% | -5% | 2.85% | 7.8% | -9.7%
CCOC(=O)Cc1c(Cc2[nH]c(C(=O)OCc3ccccc3)c(CC(=O)OCC)c2CC(=O)OCC)[nH]c(C(=O)OCc2ccccc2)c1CC(=O)OCC | -10.7% | -21.6% | -19% | -3.1% | -3.35% | -17.3%
COc1c(OC)c(C(C)C)c2c(c1C(=O)O)C(=O)OC2=O | -5.6% | 10.9% | 11.2% | -14.9% | -7.5% | -7.75%
[C-]#[N+]C(=C\c1ccc(O)cc1)/C(=C/c1ccc(O)cc1)[N+]#[C-] | 97.8% (active) | 98% (active) | 97.8% (active) | 96% (active) | 98.1% (active) | 98.2% (active)
O=C1CCCC/C1=C/c1ccccc1 | 6% | 18.9% | -3.3% | -19.1% | -11.9% | 8.05%
COc1ccc(/C=C/C(CC(NO)c2ccc(OC)cc2)=N\O)cc1 (configuration not stated) | 0.1% | -4.25% | 3.05% | -38% | -8.7% | 3.8%
COc1cc(C(SCc2ccccc2)SCc2ccccc2)ccc1O | 28.6% | 12.2% | 30.9% | 28.6% | 17.4% | 28.6%
CC(O)COc1ccc(Cl)cc1Cl (configuration not stated) | 27.1% | -10.2% | 45.6% | 9.6% | 8.35% | 26.6%
COc1ccc(C2=NNC(=O)OC2c2ccccc2)cc1 (configuration not stated) | 29.1% | 16.9% | 28.2% | -29.6% | 26.3% | 28.9%
C/[N+]([O-])=C/c1ncc([N+](=O)[O-])n1CCO | 4.05% | 5.9% | 7.95% | 25.1% | -3.5% | 25.6%
CCN(CC)CCCC(C)NC(=O)c1ccc2c(c1)C(=O)c1ccccc1C2=O (configuration not stated) | 6% | 19.1% | 16.9% | 36.4% | -17.7% | -33.9%
C=C1OC(C2CCCCC2)=C(C(=O)OCC)C1C (configuration not stated) | -9.6% | -17.2% | -39% | -21.1% | 1.9% | -9.45%
CC(=O)Oc1cc(C)c2c(c1C)C1OC(=O)C(C)C1CC2 (configuration not stated) | 12.6% | -12.7% | 18.6% | 16.3% | 4.8% | 17.1%
CCOC(=O)C1CC=CCC1C(=O)OCC (configuration not stated) | -5.25% | -7.5% | 0.5% | 2.55% | 1.3% | -19.5%
CCOC(=O)CN(C)C#N | -16.9% | -33.3% | -44% | -5.3% | -31.6% | -2.15%
CCCCSc1ncnc2nc(C)[nH]c12 | -9.85% | -20.6% | -7.7% | -25.6% | -14% | -12.7%
O=C(O)COc1cccc2ccccc12 | 5.25% | -18.6% | -0.7% | -24.6% | 1.75% | 14.7%
O=c1ccc(O)c[nH]1 | 12.3% | 18.8% | 34.7% | 9.95% | 2.8% | 16.1%
Cc1cc2nc(C(C)C(=O)c3ccc(Cl)cc3)c(=O)[nH]c2cc1C (configuration not stated) | -12.1% | -12.7% | -0.9% | 0.5% | -24.4% | -3.9%

SMILES | growth inhibition [1] | growth inhibition [2] | growth inhibition [3] | growth inhibition [4] | growth inhibition [5] | growth inhibition [6]
CC(=O)N1CCc2[nH]c3ccccc3c2CC1 | 10.9% | -7.05% | -4.55% | 21.8% | -3.1% | 16.2%
CC(=S)N=Cc1c(N)[nH]n(-c2ccccc2)c1=O | -40.5% | -12.8% | -24.6% | -0.3% | -20.1% | -24.5%
O=C(CCN1C(=O)c2ccccc2C1=O)c1cnc[nH]1 | 13.8% | 16.9% | 13.4% | -4.5% | 2.6% | 10.4%
CC(C)(C)c1cc[n+](C[n+]2ccc(C(C)(C)C)cc2)cc1 | 4.8% | -12.2% | -0.45% | -13.4% | -22.9% | -5%
CC(C)(CO)NCC(O)CS(=O)(=O)O (configuration not stated) | -30.8% | -16.6% | -9% | -61% | 4.25% | 0.4%
CC(C)CCc1c(N)nc(N)[nH]c1=O | 6.8% | -13.6% | -8.6% | -42% | 1% | 3.75%
CC1(c2nc3ccccc3[nH]2)CCC(C(=O)O)C(C)(C)O1 (configuration not stated) | 1.75% | -11.2% | -18.4% | 15.6% | -19.6% | -32.9%
CC1OC(OC2C(OC(=O)[C@]34CCC(C)(C)C[C@H]3C3=CC[C@@H]5[C@@]6(C)CC[C@H](OC7OC(CO)C(O)C(O)C7OC7OC(CO)C(O)C(O)C7O)C(C)(C)[C@@H]6CC[C@@]5(C)[C@]3(C)CC4)OCC(O)C2O)C(O)C(O)C1OC1OCC(O)C(O)C1O (some centres not stated) | -24.8% | -41.2% | -44.5% | -33.8% | -32.8% | -23.1%
CC12CCC(/C(=C/N(O)/C=C3\C(=O)C4(C)CCC3C4(C)C)C1=O)C2(C)C | -17.6% | -11.8% | -30.1% | 1.85% | 6.75% | 0.8%
CNC(=O)NNC(=O)NC | -45.1% | -24.6% | -24.6% | -27.6% | -15.7% | -6.05%
O=C(O)C=C1CCCCC1 | 4.35% | -4.2% | 20% | 10.4% | 11.9% | -1.1%
CC(O)CCNc1nnc2c3ccccc3n(C)c2n1 (configuration not stated) | 5.95% | 0.65% | 0.1% | 44.2% | 5.3% | -16.2%
CN(C)C1CCC(C=C(C2CCC(CC(=O)O)CC2)C2CCC(CC(=O)O)CC2)CC1 (configuration not stated) | -2.95% | -21.5% | 9.6% | 13.6% | 1.05% | 6.3%
CC(=O)OCc1ccnc2ccc(OC(C)=O)cc12 | 0.05% | 15.4% | -6.4% | -8.75% | -5.2% | 2.75%
CC(=O)/C(=N\N=C(N)N)c1ccccc1 | -25.4% | -28.8% | -19.6% | 19.8% | 18.1% | 4.5%
Nc1ccc(-c2cc[cH-]c2)cc1.[Fe+2].c1cc[cH-]c1 | 8.2% | 10.3% | 10.8% | 12.2% | 21.4% | 22.6%
COc1ccc(N=Nc2c(C)nn(C(=O)c3ccncc3)c2C)cc1 | -21.9% | -3.75% | 13.4% | -1.2% | 11.4% | -10.1%
O=C1CCCCC1N1CCCCC1 (configuration not stated) | -4.95% | -14.7% | 10.8% | 2.65% | -1.3% | 0%
COc1ccc(/C=C/C(=O)c2ccc(Br)cc2)cc1 | -33.4% | -67.5% | -34.2% | 2.75% | -14.4% | -44.3%
O=C(O)CSSCC(=O)O | -0.15% | -16.6% | -18.8% | 23.1% | -10.2% | -24.5%
CC(=O)c1cccc(NC(=O)C(=O)C(C(=O)NN)c2ccccc2)c1 (configuration not stated) | 11.4% | 11.1% | -5.2% | 4.2% | 23% | 15.9%
